Test [1] can be described thus: qHTS assay to identify small molecule antagonists of the glucocorticoid receptor (GR) signaling pathway - cell viability counter screen (AID 720693). Further: nearly all actives have a fitted effect of over 55% in size. A general note: qHTS replaces the single test concentration by a dilution series.
A short description of test [2]: qHTS assay for identifying genotoxic compounds that show differential cytotoxicity against isogenic chicken DT40 cell lines with known DNA damage response pathways - wild type cell line (AID 743012). Further: nearly all actives have a fitted effect of over 60% in size. Further: potency means the concentration at half of the fitted maximal effect. In outline: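 Cells (DT40 wild type, 300/well) are treated with DMSO-dissolved compounds after a ~0.5 h pre-incubation and kept 40 h at 37 C/5% CO2. Viability is then measured by CellTiter-Glo luminescence following 30 min at room temperature.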

The nature of test [3]: qHTS assay for identifying genotoxic compounds that show differential cytotoxicity against isogenic chicken DT40 cell lines with known DNA damage response pathways - Rev3 mutant cell line (AID 743014). Further: nearly all actives have a fitted effect of over 55% in size. Further: potency means the concentration at half of the fitted maximal effect.
Test [4] can be described thus: qHTS assay for identifying genotoxic compounds that show differential cytotoxicity against isogenic chicken DT40 cell lines with known DNA damage response pathways - Rad54/Ku70 mutant cell line (AID 743015). Further: nearly all actives have a fitted effect of over 60% in size. Further: potency means the concentration at half of the fitted maximal effect.
Test [5] is described as follows: qHTS assay to identify small molecule antagonists of the androgen receptor (AR) signaling pathway - cell viability counter screen (AID 743033; further: nearly all actives have a fitted effect of over 45% in size).
Test [6] has as its target Androgen receptor (Homo sapiens) (UniProt P10275). Put plainly: qHTS assay to identify small molecule antagonists of the androgen receptor (AR) signaling pathway (AID 743035; active means well fitted inhibition curve with a large enough effect in the signal ratio in the repeat runs, not every such curve was filed as active; the % refers to the signal ratio). The procedure, abridged:
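Antagonism is scored as loss of R1881-driven beta-lactamase reporter expression in HEK293 cells carrying the reporter under a UAS element, after 16 h co-treatment at 37C and a 2 h room-temperature FRET substrate read.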

The target is the same in test [7]. Put plainly: qHTS assay to identify small molecule agonists of the androgen receptor (AR) signaling pathway (AID 743036; active means well fitted activation curve with a large enough effect in the signal ratio in the repeat runs, with a control signal flat, not every such curve was filed as active; the % refers to the signal ratio). In outline:
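Activation was read as beta-lactamase FRET signal from LiveBLAzer B/G substrate, added for 2 h at room temperature. Before that, GeneBLAzer AR-UAS-bla GripTite (HEK293) cells had 16 h compound exposure at 37C.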

Test [8] in a line: qHTS assay to identify small molecule antagonists of the androgen receptor (AR) signaling pathway using the MDA cell line - cell viability counter screen (AID 743041; further: nearly all actives have a fitted effect of over 45% in size). The procedure, abridged:
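MDA-kb2 AR-luc cells (MMTV-luciferase, AR/GR responsive) treated with compounds plus R1881 agonist for 16 h at 37C. CellTiter-Fluor added at 15.5 h; fluorescence read after 30 min in the same wells.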

For test [9], the target named is Androgen receptor (Homo sapiens) (UniProt P10275). Put plainly: qHTS assay to identify small molecule antagonists of the androgen receptor (AR) signaling pathway using the MDA cell line (AID 743042; further: nearly all actives have a fitted effect of over 55% in size). In outline: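 MDA-kb2 breast carcinoma cells carrying MMTV-luciferase (AR/GR responsive) were co-treated with compounds and the agonist R1881 for 16 h at 37C. Inhibition read as ONE-Glo luminescence; CellTiter-Fluor fluorescence measured in parallel for cytotoxicity.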

Test [10] in a line: qHTS assay to identify small molecule antagonists of the thyroid receptor (TR) signaling pathway (AID 743065). Further: nearly all actives have a fitted effect of over 55% in size. The procedure, abridged:
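GH3.TRE-Luc rat pituitary cells (two TREs driving luciferase) were dosed with compound, then stimulated with 1 nM T3 (final) for 23.5 h at 37 C. ONE-Glo luminescence was the read-out, with CellTiter-Fluor fluorescence as the cytotoxicity counter-screen.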

Test [11] deals with thyroid hormone receptor (rat, GH3 cells). Put plainly: qHTS assay to identify small molecule agonists of the thyroid receptor (TR) signaling pathway (AID 743066; calls by dose curve).
Test [12] can be described thus: qHTS assay to identify small molecule antagonists of the estrogen receptor alpha (ER-alpha) signaling pathway - cell viability counter screen (AID 743074; calls by dose curve;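 further: HEK293 cells carrying ER-alpha-UAS-bla reporter stimulated with 17beta-estradiol; nearly all actives have a fitted effect of over 45% in size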).
The nature of test [13]: qHTS assay to identify small molecule antagonists of the estrogen receptor alpha (ER-alpha) signaling pathway using the BG1 cell line - cell viability counter screen (AID 743081).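 Further: compound given together with 17beta-estradiol as the ER stimulus; nearly all actives have a fitted effect of over 45% in size.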
Test [14] deals with Aromatase (Homo sapiens) (UniProt P11511). Put plainly: qHTS assay to identify aromatase inhibitors (AID 743083). Further: nearly all actives have a fitted effect of over 55% in size.
A short description of test [15]: qHTS assay to identify aromatase inhibitors - cell viability counter screen (AID 743084).
Test [16] can be described thus: qHTS assay to identify small molecule antagonists of the thyroid receptor (TR) signaling pathway - cell viability counter screen (AID 743064). Further: nearly all actives have a fitted effect of over 50% in size. In outline: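 In-well cytotoxicity read by CellTiter-Fluor (30 min, 37 C) following 23.5 h exposure of GH3 cells bearing a TRE-luciferase sensor. Compounds were added alongside 1 nM (final) T3 to drive TR transactivation.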

The target of test [17] is Estrogen receptor (Homo sapiens) (UniProt P03372). Put plainly: qHTS assay to identify small molecule antagonists of the estrogen receptor alpha (ER-alpha) signaling pathway (AID 743069; active means well fitted curve in the direction sought with a large enough effect in the signal ratio in the repeat runs, not every such curve was filed as active; the % refers to the signal ratio). In outline:
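HEK293 ER-alpha-UAS-bla GripTite cells, held overnight in 2% charcoal-stripped FBS, 5,000 cells/well, preincubated 4 h, then compound plus 17beta-estradiol for 18 h at 37C. Beta-lactamase read by LiveBLAzer B/G FRET substrate, 2 h at room temperature.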

Test [18] shares this target. Put plainly: qHTS assay to identify small molecule agonists of the estrogen receptor alpha (ER-alpha) signaling pathway (AID 743075; calls by dose curve).
Test [19] has the same target. Put plainly: qHTS assay to identify small molecule agonists of the estrogen receptor alpha (ER-alpha) signaling pathway using the BG1 cell line (AID 743079). Further: nearly all actives have a fitted effect of over 20% in size. The conditions noted are these: BG1Luc4E2 cells, ERE-luciferase agonist, 22 h; at 70.3 µM (top of the series).
A short description of test [20]: qHTS assay to identify small molecule antagonists of the estrogen receptor alpha (ER-alpha) signaling pathway using the BG1 cell line (AID 743080; calls by dose curve;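 further: BG1 cells stimulated with 17beta-estradiol alongside compound; nearly all actives have a fitted effect of over 25% in size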). The procedure, abridged: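 Luminescence from a 4×ERE-luciferase reporter in BG1-Luc-4E2 cells served as read-out. Cells, pre-cultured 5 days in stripped-serum phenol-red-free medium, were exposed to compound with 17beta-estradiol co-stimulation for 21.5 h at 37 C.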

“And” between values parts separate entries of the source, which are not always exact repeats. Equal values may be shown once. Inconclusive results are not listed. A number with no mark means an inactive call. The source made the active and inactive calls. Unless noted, the call rests on the fitted dose curve; in most records, active means well fitted curve in the direction sought with a large enough effect in the repeat runs; inconclusive means weak or mixed curves; inactive means no such curve, though single readings can be large; an effect the other way counts as inactive or inconclusive.
On the % scale 0 is the no-effect control and ±100 the full control effect.

Chain of Androgen receptor (Homo sapiens) (P10275 whole entry, looked up): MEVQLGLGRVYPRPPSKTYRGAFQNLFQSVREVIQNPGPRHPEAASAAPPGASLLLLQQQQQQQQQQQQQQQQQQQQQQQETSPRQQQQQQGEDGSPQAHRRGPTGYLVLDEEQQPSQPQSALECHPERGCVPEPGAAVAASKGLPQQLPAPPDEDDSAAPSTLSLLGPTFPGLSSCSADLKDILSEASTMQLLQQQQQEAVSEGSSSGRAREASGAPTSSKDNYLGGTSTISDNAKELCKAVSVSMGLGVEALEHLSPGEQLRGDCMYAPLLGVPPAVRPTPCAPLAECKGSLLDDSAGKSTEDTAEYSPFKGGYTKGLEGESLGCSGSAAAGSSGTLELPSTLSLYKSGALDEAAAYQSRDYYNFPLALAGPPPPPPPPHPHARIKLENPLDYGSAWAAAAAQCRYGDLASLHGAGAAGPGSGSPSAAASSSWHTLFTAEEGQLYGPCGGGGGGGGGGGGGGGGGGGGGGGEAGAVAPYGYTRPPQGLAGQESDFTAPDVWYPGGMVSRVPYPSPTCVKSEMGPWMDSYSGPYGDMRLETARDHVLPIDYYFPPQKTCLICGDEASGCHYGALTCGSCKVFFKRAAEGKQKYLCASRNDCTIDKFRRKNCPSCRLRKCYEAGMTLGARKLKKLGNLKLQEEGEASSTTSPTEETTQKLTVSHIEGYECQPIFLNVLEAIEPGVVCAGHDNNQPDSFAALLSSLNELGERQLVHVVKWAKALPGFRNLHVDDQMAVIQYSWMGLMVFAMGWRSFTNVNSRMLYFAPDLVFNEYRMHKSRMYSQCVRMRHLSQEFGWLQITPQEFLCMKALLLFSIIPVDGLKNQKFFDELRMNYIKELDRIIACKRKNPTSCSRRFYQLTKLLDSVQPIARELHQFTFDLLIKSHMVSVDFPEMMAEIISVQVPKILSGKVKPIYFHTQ
Chain of Estrogen receptor (Homo sapiens) (P03372 whole entry, looked up): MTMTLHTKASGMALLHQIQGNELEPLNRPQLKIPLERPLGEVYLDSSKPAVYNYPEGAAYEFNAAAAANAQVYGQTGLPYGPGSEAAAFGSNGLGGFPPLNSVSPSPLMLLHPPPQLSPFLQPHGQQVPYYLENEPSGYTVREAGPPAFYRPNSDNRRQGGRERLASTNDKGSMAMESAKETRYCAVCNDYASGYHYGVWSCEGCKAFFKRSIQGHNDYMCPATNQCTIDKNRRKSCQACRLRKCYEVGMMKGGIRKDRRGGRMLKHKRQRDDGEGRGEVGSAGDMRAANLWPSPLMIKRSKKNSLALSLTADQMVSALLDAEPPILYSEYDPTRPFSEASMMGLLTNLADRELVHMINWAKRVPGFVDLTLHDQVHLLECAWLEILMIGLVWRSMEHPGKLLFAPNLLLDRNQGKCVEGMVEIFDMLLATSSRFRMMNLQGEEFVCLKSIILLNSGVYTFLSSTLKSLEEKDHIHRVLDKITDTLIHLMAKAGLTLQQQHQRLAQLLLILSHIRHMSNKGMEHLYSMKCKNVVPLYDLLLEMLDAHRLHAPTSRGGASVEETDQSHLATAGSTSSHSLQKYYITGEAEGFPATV
Chain of Aromatase (Homo sapiens) (P11511 whole entry, looked up): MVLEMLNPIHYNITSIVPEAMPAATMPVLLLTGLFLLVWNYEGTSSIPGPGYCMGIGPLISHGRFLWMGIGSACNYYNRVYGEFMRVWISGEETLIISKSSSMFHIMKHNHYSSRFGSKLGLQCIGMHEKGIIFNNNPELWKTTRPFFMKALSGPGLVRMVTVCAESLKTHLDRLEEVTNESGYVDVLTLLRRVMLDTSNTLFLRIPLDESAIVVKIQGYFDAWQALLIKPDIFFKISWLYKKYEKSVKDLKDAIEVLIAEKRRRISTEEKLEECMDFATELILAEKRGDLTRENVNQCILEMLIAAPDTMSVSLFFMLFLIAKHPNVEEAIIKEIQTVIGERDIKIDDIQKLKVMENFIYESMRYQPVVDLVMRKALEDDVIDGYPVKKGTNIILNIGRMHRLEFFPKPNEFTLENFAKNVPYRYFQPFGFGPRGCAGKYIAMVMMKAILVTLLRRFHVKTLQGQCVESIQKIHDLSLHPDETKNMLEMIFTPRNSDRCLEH

In the case of `CCC1(c2ccccc2)C(=O)N(COC)C(=O)N(COC)C1=O`, the Potency entry in test [1], in test [2], in test [3], in test [4], in test [5] and in test [6] was “inactive” each time. In addition, the Potency result in test [8], in [9], in test [10], in test [11], in test [12] and in [13] was “inactive” throughout. Besides, the Potency entry in test [14] and in [15] was “inactive” throughout. In [7], the result was inactive.
For the compound `CC1N=C(N)OC1c1ccccc1` (stereo unspecified), the Potency result in [1], in test [2], in [3], in test [4], in test [5] and in test [8] was “inactive” throughout. Also, the Potency entry in test [16], in [10], in test [11], in test [17], in test [18] and in test [20] was “inactive” in each case. The Potency entry in test [14] and in test [15] was “inactive” each time. The activation in [19] was 10.7%.
Regarding `BrCCc1ccccc1`, the Potency entry in [1], in test [2], in [3], in [4], in test [5] and in test [8] was “inactive” each time. Moreover, the Potency entry in test [16], in test [10], in test [11], in test [12], in [13] and in [14] was “inactive” in each case. Further, the Potency result in test [15] was “inactive”.
For `S=C=S`, the Potency entry in test [1], in test [2], in test [3], in test [4], in test [5] and in test [8] was “inactive” each time. Further, the Potency entry in test [16], in test [11], in test [17], in test [12], in [18] and in test [20] was “inactive” each time. Also, the Potency result in test [13], in [14] and in test [15] was “inactive” each time. Further, the activation in test [19] is -5.81% and -2.85%.
`O=c1[nH]oc2c1CCNC2`: the Potency result in test [1], in test [2], in test [3], in test [4], in test [5] and in [8] was “inactive” each time. In addition, the Potency result in test [16], in [10], in test [11], in test [12], in test [18] and in [20] was “inactive” throughout. Besides, the Potency result in test [13], in [14] and in [15] was “inactive” throughout. Moreover, the activation in test [19] was -5.36%.
Regarding `CCCC(C)(COC(N)=O)COC(N)=O`, the Potency entry in test [1], in [2], in test [3], in test [4], in [5] and in test [8] was “inactive” throughout. For the same compound, the Potency entry in test [16], in test [10], in [11], in test [12], in test [13] and in test [14] was “inactive” each time. Further, the Potency result in test [15] is “inactive”.
Consider `CC(=O)CN(CC(C)=O)N=O`, for which the Potency entry in [1], in test [2], in test [3], in test [4], in test [5] and in test [8] was “inactive” each time. The Potency entry in [16], in [11], in test [17], in test [12], in [18] and in test [20] was “inactive” each time. Further, the Potency result in test [13], in test [14] and in test [15] was “inactive” throughout. In addition, in test [19], the activation was -5.98%.
Consider `CNC(=O)Oc1ccccc1C(C)C`, for which the Potency entry in test [1], in [2], in test [3], in [4], in [5] and in [6] was “inactive” each time. Moreover, the Potency entry in [8], in test [9], in test [16], in test [10], in test [11] and in test [17] was “inactive” in each case. The Potency entry in [12], in [18], in test [20], in test [13], in test [14] and in test [15] was “inactive” throughout. Moreover, the compound was classed as inactive in test [7]. The activation in test [19] is -4.06%.
For `NC(=O)OCCCc1ccccc1`, the Potency result in test [1], in [5], in test [8], in [16], in test [10] and in test [11] was “inactive” in each case. Further, the Potency entry in test [17], in test [12], in test [18], in [20], in [13] and in test [14] was “inactive” throughout. Moreover, the Potency entry in test [15] is “inactive”. For the same compound, the Potency in [2] is 13.3 µM (active); in test [3], 11.9 µM (active); in test [4], 29.8 µM (active). For the same compound, the activation in test [19] is 2.88%.

Source of the values: PubChem BioAssay (Tox21).
